Source: the OligoGym collection

target: PSKH2; experiment: pooled miR-30 sensor sort-seq; sequence = guide strand; settings: shRNA
Also: reference of the scale not given here.

Row | Sequence | sensor-assay potency score (higher = more potent)
1 | TTTGTGAGAATAATGTGACTTA | 0.516
2 | TACCATGTAAACTTGATCCTCA | 0.763
3 | TTGCCTTTCAGAATCTTCCTGT | 0.856
4 | AAATTTTCGACTCTTCACCTGG | 0.215
5 | TTACCATGTAAACTTGATCCTC | -0.301
6 | TTGGTTTTGACCTTCGTGCTTG | 0.0948
7 | TTTTCGACTCTTCACCTGGATG | -1.22
8 | TAGTTTGTCTATAAAGTCCTTC | -0.109
9 | TTGTCTATAAAGTCCTTCGCCA | -0.69
10 | TTGACCTTCGTGCTTGGCCCAA | -1.26

target: PSMB6; experiment: as above; settings: shRNA

Row | Sequence | sensor-assay potency score (higher = more potent)
11 | AATGCTGTGGAAACCGAGCTGG | -0.331
12 | GTATCGGTAACACATCTCCTTA | -1.65
13 | TATCGGTAACACATCTCCTTAA | -0.95
14 | TTGTTCTGGAGTCCGCCCCCAG | -1.38
15 | TTGCAGACACTCTTCCTTGGTC | -0.171
16 | TTGTCAGTCACTCGATTGGCGA | -1.6
17 | TTAAATTTTGCATCAGTACAGG | -0.777
18 | TAGCCATAGATGTAGGAGCTCC | -0.837
19 | TTCAATGCTGTGGAAACCGAGC | -0.63
20 | TAGGTAGCATCAACATAGCCAT | -0.545
21 | TCAGCTTGTCAGTCACTCGATT | -0.432
22 | TCGTGAATAGGTGTCAGCTTGT | -0.101

target: PSMC1; experiment: as above; settings: shRNA

Row | Sequence | sensor-assay potency score (higher = more potent)
23 | TTTCTTGTCCTTGTCATCCTTC | 0.111
24 | TAATGGTTTCATTTGTTCCTGA | -0.172
25 | TAATTCTCTCTAACTTCAGTAA | -0.505
26 | AACTTCAGTAATTTTAACCGGC | 0.102
27 | TTCAGCAGTTCCAACATTGTTC | -0.616
28 | TTGAGCAGGACCGAGCAGCCAG | -1.07
29 | TTGCCTTGATGTCAGCACCAGA | -0.927
30 | TTGTCCTTGTCATCCTTCTTGC | -0.829
31 | AATATCTGCATAGGTCTCCTGG | -0.497
32 | TTTAATTCTCTCTAACTTCAGT | -0.456
33 | TTGTGGTTGAGCAGGACCGAGC | -1.36

target: PSMD14; experiment: as above; settings: shRNA

Row | Sequence | sensor-assay potency score (higher = more potent)
34 | AAATTTAGCAACATCTTCTGTT | 0.377
35 | TTAGCAACATCTTCTGTTCCAG | 0.0236
36 | TTTGTCTTGGTTCATGTCCTAA | -1.03
37 | TAGCAACATCTTCTGTTCCAGT | -0.472
38 | TTCTTCTACAGCCTTATTGTAA | -1.22
39 | TATCTTCTTCTTCTACAGCCTT | -0.722
40 | TAGCTTGGAACACTGGATCAAC | -0.999
